The panel holds about 83,000 compounds, 20% with a hit somewhere; the sample as a whole holds those more often.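 Results are percent growth after 48 hours of single-concentration exposure. 100 means growth as in untreated cells, lower positive values show inhibition; negative values down to -100 show cell death.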 Activity calls are given as the source filed them. How the source made its calls: active means growth percent below 10; inactive means the rest.
Tests used:
Experiment in all cases: NCI-60 one-dose screen, 48 h (100 = growth as untreated, 0 = no growth, -100 = all killed)
SK-MEL-2 melanoma = conditions: 10 µM unless noted
SN12C renal = conditions: 10 µM unless noted
TK-10 renal = conditions: 10 µM unless noted
ACHN renal = conditions: 10 µM unless noted
CAKI-1 renal = conditions: 10 µM unless noted
A498 renal = conditions: 10 µM unless noted
CCRF-CEM leukemia = conditions: 10 µM unless noted
MOLT-4 leukemia = conditions: 10 µM unless noted
SR leukemia = conditions: 10 µM unless noted
RPMI-8226 leukemia = conditions: 10 µM unless noted
OVCAR-8 ovarian = conditions: 10 µM unless noted
OVCAR-5 ovarian = conditions: 10 µM unless noted
OVCAR-4 ovarian = conditions: 10 µM unless noted
SK-OV-3 ovarian = conditions: 10 µM unless noted
IGROV1 ovarian = conditions: 10 µM unless noted
OVCAR-3 ovarian = conditions: 10 µM unless noted
HS 578T breast = conditions: 10 µM
NCI/ADR-RES ovarian = conditions: 10 µM unless noted
UO-31 renal = conditions: 10 µM unless noted

Measured: growth

CCCCCCCCCCCCCCCCOc1ccc(S(=O)(=O)N(C)C)cc1[N+](=O)[O-]
inactive: SK-MEL-2 melanoma 97.1% | SN12C renal 93.1% | TK-10 renal 86% | ACHN renal 93.5% | CAKI-1 renal 99.1% | A498 renal 118% | CCRF-CEM leukemia 114% | MOLT-4 leukemia 103% | SR leukemia 81.6% | RPMI-8226 leukemia 107% | OVCAR-8 ovarian 102% | OVCAR-5 ovarian 101% | OVCAR-4 ovarian 101% | SK-OV-3 ovarian 79.2% | IGROV1 ovarian 98.5% | OVCAR-3 ovarian 117% | HS 578T breast 80.4% | NCI/ADR-RES ovarian 115%

CC1CCN(Cc2ccc(NC(=O)c3cc4ccc5cccnc5c4[nH]3)cc2)CC1
inactive: SK-MEL-2 melanoma 12% | SN12C renal 33% | TK-10 renal 51.1% | ACHN renal 53.9% | MOLT-4 leukemia 11.8% | RPMI-8226 leukemia 19.8% | OVCAR-8 ovarian 34.1% | OVCAR-5 ovarian 51.8% | OVCAR-4 ovarian 66.5% | SK-OV-3 ovarian 12.7% | IGROV1 ovarian 46.7% | HS 578T breast 33.7%
active: CAKI-1 renal 4.42% | A498 renal -8.68% | CCRF-CEM leukemia 3.08% | SR leukemia 2.01% | OVCAR-3 ovarian -14.3%

COc1ccc(C2=CC(c3ccc(OC)cc3Br)N3C=CSC3=N2)cc1 (stereo not drawn)
active: SR leukemia -22.1% | RPMI-8226 leukemia -9.05%
inactive: SK-MEL-2 melanoma 109% | SN12C renal 57.6% | UO-31 renal 37.7% | TK-10 renal 72% | ACHN renal 71.4% | A498 renal 72.2% | CCRF-CEM leukemia 26.9% | MOLT-4 leukemia 36.7% | OVCAR-8 ovarian 73.7% | OVCAR-5 ovarian 84.6% | OVCAR-4 ovarian 79.7% | SK-OV-3 ovarian 98.2% | IGROV1 ovarian 37.8% | OVCAR-3 ovarian 37.5% | HS 578T breast 87.7% | NCI/ADR-RES ovarian 86.5%

C/C(=N\OC(=O)Nc1cccc(Cl)c1)c1ccccc1
inactive: SK-MEL-2 melanoma 106% | SN12C renal 95% | UO-31 renal 82.8% | TK-10 renal 109% | ACHN renal 101% | A498 renal 42.8% | CCRF-CEM leukemia 89.1% | MOLT-4 leukemia 89.9% | SR leukemia 74% | RPMI-8226 leukemia 95.8% | OVCAR-8 ovarian 104% | OVCAR-5 ovarian 91% | OVCAR-4 ovarian 94.7% | SK-OV-3 ovarian 108% | IGROV1 ovarian 115% | OVCAR-3 ovarian 113% | HS 578T breast 86.4% | NCI/ADR-RES ovarian 108%

Oc1[nH]c2ccc(Cl)cc2c1/C=c1/ccc2c(c1)N=C(c1ccc(F)cc1)N=2
active: SR leukemia 8.49% | IGROV1 ovarian 5.76%
inactive: SK-MEL-2 melanoma 92.3% | SN12C renal 74.1% | UO-31 renal 61.4% | TK-10 renal 111% | ACHN renal 86.6% | CAKI-1 renal 44.5% | A498 renal 56.1% | MOLT-4 leukemia 35% | RPMI-8226 leukemia 69.2% | OVCAR-8 ovarian 84.7% | OVCAR-5 ovarian 103% | OVCAR-4 ovarian 79.4% | SK-OV-3 ovarian 87.4% | OVCAR-3 ovarian 72% | HS 578T breast 68.1% | NCI/ADR-RES ovarian 44.3%

CC(=O)c1ccc(-n2c(-c3cc(-c4ccsc4)n[nH]3)n[nH]c2=S)cc1
inactive: SK-MEL-2 melanoma 86.9% | SN12C renal 98.3% | UO-31 renal 89.5% | TK-10 renal 98% | ACHN renal 88.4% | CAKI-1 renal 92.7% | A498 renal 111% | MOLT-4 leukemia 87.6% | SR leukemia 94% | RPMI-8226 leukemia 101% | OVCAR-5 ovarian 97.8% | OVCAR-4 ovarian 105% | SK-OV-3 ovarian 104% | IGROV1 ovarian 107% | OVCAR-3 ovarian 113%

COc1ccc(C(=O)C(C#N)c2cc(OC)c(OC)c(OC)c2)cc1 (stereo not drawn)
inactive: SK-MEL-2 melanoma 99.7% | SN12C renal 109% | UO-31 renal 96.5% | TK-10 renal 94% | ACHN renal 104% | CAKI-1 renal 129% | CCRF-CEM leukemia 102% | MOLT-4 leukemia 88% | SR leukemia 71.5% | RPMI-8226 leukemia 96.7% | OVCAR-8 ovarian 93% | OVCAR-5 ovarian 106% | OVCAR-4 ovarian 102% | SK-OV-3 ovarian 105% | IGROV1 ovarian 110% | OVCAR-3 ovarian 111% | HS 578T breast 105% | NCI/ADR-RES ovarian 108%

[O-]/[N+](=C\c1ccccc1)CC1(O)CCCCC1
inactive: SK-MEL-2 melanoma 111% | SN12C renal 94.5% | UO-31 renal 96.3% | TK-10 renal 103% | ACHN renal 99.2% | A498 renal 82.9% | CCRF-CEM leukemia 101% | MOLT-4 leukemia 106% | SR leukemia 99.5% | RPMI-8226 leukemia 97.2% | OVCAR-8 ovarian 99.5% | OVCAR-5 ovarian 95.8% | OVCAR-4 ovarian 95.9% | SK-OV-3 ovarian 113% | IGROV1 ovarian 125% | OVCAR-3 ovarian 111% | HS 578T breast 98.2%

O=C(Nc1ccc(OS(=O)(=O)c2ccc(F)cc2)cc1)C12CC3CC(CC(C3)C1)C2
inactive: SK-MEL-2 melanoma 86% | SN12C renal 77.3% | TK-10 renal 87.5% | ACHN renal 76.5% | CAKI-1 renal 79.2% | A498 renal 40.4% | CCRF-CEM leukemia 52.1% | MOLT-4 leukemia 33.3% | SR leukemia 36.3% | RPMI-8226 leukemia 12.3% | OVCAR-8 ovarian 72.4% | OVCAR-5 ovarian 100% | OVCAR-4 ovarian 54.4% | SK-OV-3 ovarian 74.9% | IGROV1 ovarian 90.2% | OVCAR-3 ovarian 78.2% | HS 578T breast 75.8% | NCI/ADR-RES ovarian 60.2%

O=C(CS)OCC(COC(=O)CS)(COC(=O)CS)COC(=O)CS
active: MOLT-4 leukemia 3.08%
inactive: SK-MEL-2 melanoma 40.6% | SN12C renal 90.2% | UO-31 renal 93.5% | TK-10 renal 113% | ACHN renal 93.9% | CAKI-1 renal 96.5% | A498 renal 104% | SR leukemia 38.6% | RPMI-8226 leukemia 90.6% | OVCAR-8 ovarian 82.2% | OVCAR-5 ovarian 104% | OVCAR-4 ovarian 83.6% | SK-OV-3 ovarian 103% | IGROV1 ovarian 94.4% | OVCAR-3 ovarian 109% | NCI/ADR-RES ovarian 74.3%

CCCCCCCCCCCCCC[N+](C)(C)CCCCCCCCCCCCCC
inactive: SK-MEL-2 melanoma 67.6% | SN12C renal 67.6% | UO-31 renal 78% | TK-10 renal 48.3% | ACHN renal 57.1% | CAKI-1 renal 51.6% | A498 renal 102% | MOLT-4 leukemia 51.2% | SR leukemia 35.7% | RPMI-8226 leukemia 12.6% | OVCAR-8 ovarian 49.6% | OVCAR-5 ovarian 79.9% | OVCAR-4 ovarian 62% | SK-OV-3 ovarian 85.5% | OVCAR-3 ovarian 87.5% | NCI/ADR-RES ovarian 104%
active: IGROV1 ovarian 9.59%

COc1cc2cc(C(=O)Nc3ccccc3)c(N)nc2cc1OC
active: SK-MEL-2 melanoma -62% | TK-10 renal -48% | ACHN renal -0.0696% | CAKI-1 renal -13.8% | CCRF-CEM leukemia -21.7% | MOLT-4 leukemia -44.6% | SR leukemia -35.8% | RPMI-8226 leukemia -21.2% | OVCAR-8 ovarian -44.8% | IGROV1 ovarian -11.7% | NCI/ADR-RES ovarian -29.1%
inactive: SN12C renal 49.1% | A498 renal 52.4% | OVCAR-5 ovarian 73% | OVCAR-4 ovarian 22.3% | SK-OV-3 ovarian 23% | OVCAR-3 ovarian 27.8% | HS 578T breast 36.2%

CCCCCCCCCCCCCCC(C(=O)OCC)C(=O)OCC
inactive: SK-MEL-2 melanoma 112% | SN12C renal 101% | UO-31 renal 93% | TK-10 renal 117% | ACHN renal 98.3% | CAKI-1 renal 90.8% | A498 renal 105% | MOLT-4 leukemia 109% | SR leukemia 116% | RPMI-8226 leukemia 104% | OVCAR-8 ovarian 103% | OVCAR-5 ovarian 103% | OVCAR-4 ovarian 109% | SK-OV-3 ovarian 112% | IGROV1 ovarian 103% | OVCAR-3 ovarian 110% | NCI/ADR-RES ovarian 104%

CCN(CC)CCNc1c(C)cc(CO)c(Cl)c1C
inactive: SK-MEL-2 melanoma 112% | SN12C renal 97.7% | UO-31 renal 111% | TK-10 renal 106% | ACHN renal 106% | A498 renal 89% | CCRF-CEM leukemia 101% | MOLT-4 leukemia 93% | SR leukemia 104% | RPMI-8226 leukemia 105% | OVCAR-8 ovarian 90.3% | OVCAR-5 ovarian 117% | OVCAR-4 ovarian 103% | SK-OV-3 ovarian 120% | IGROV1 ovarian 64.8% | OVCAR-3 ovarian 117% | HS 578T breast 107% | NCI/ADR-RES ovarian 101%

CC(=O)[C@H]1CC[C@H]2[C@@H]3CC[C@H]4CC=CC[C@]4(C)[C@H]3CC[C@]12C
inactive: SK-MEL-2 melanoma 79.9% | SN12C renal 96.1% | UO-31 renal 83.7% | TK-10 renal 85.9% | ACHN renal 92.4% | CAKI-1 renal 72.9% | A498 renal 103% | MOLT-4 leukemia 83.9% | SR leukemia 68.9% | RPMI-8226 leukemia 65.5% | OVCAR-8 ovarian 94.3% | OVCAR-5 ovarian 87% | OVCAR-4 ovarian 89.9% | SK-OV-3 ovarian 101% | IGROV1 ovarian 93.9% | OVCAR-3 ovarian 122% | NCI/ADR-RES ovarian 98.9%

CCc1ccc(-c2ccc(NC3CCCCCC3)nn2)cc1S(N)(=O)=O
inactive: SK-MEL-2 melanoma 99.3% | SN12C renal 101% | UO-31 renal 102% | TK-10 renal 93.4% | ACHN renal 96.1% | CAKI-1 renal 96.6% | A498 renal 107% | MOLT-4 leukemia 91.7% | SR leukemia 103% | RPMI-8226 leukemia 99.4% | OVCAR-5 ovarian 97.5% | OVCAR-4 ovarian 102% | SK-OV-3 ovarian 105% | IGROV1 ovarian 110% | OVCAR-3 ovarian 117%

COC(=O)c1cc2oc(/C=N/NC(=O)c3cc4oc(-c5cccc(C(F)(F)F)c5)cc4[nH]3)cc2n1Cc1ccccc1
inactive: SK-MEL-2 melanoma 107% | SN12C renal 104% | UO-31 renal 91.5% | TK-10 renal 86.3% | ACHN renal 106% | A498 renal 85.8% | MOLT-4 leukemia 77.8% | SR leukemia 33% | RPMI-8226 leukemia 85.6% | OVCAR-4 ovarian 104% | SK-OV-3 ovarian 110% | IGROV1 ovarian 89.6% | OVCAR-3 ovarian 111% | HS 578T breast 87.5% | NCI/ADR-RES ovarian 97.9%
active: CCRF-CEM leukemia -26%

COc1ccc(C2C=C(c3ccc(Cl)cc3)N=C3SC=CN32)cc1 (stereo not drawn)
inactive: SK-MEL-2 melanoma 113% | SN12C renal 114% | UO-31 renal 88.5% | TK-10 renal 118% | ACHN renal 107% | A498 renal 104% | CCRF-CEM leukemia 88.2% | RPMI-8226 leukemia 94.6% | OVCAR-8 ovarian 104% | OVCAR-5 ovarian 121% | OVCAR-4 ovarian 97.4% | SK-OV-3 ovarian 111% | IGROV1 ovarian 113% | OVCAR-3 ovarian 132% | HS 578T breast 93.1% | NCI/ADR-RES ovarian 104%

— PubChem BioAssay (NCI)
